Outcome data for 40 compounds are collected here from PubChem BioAssay (Tox21).

Activity calls are given as the source filed them. Calls follow the shape of the dose curve; as a rule, active = well fitted inhibition curve with a large enough effect in the repeat runs (not every such curve was filed as active); inconclusive = weak or mixed curves; inactive = flat fitted curve, though single readings scatter.

Chain of Thyrotropin-releasing hormone receptor (Homo sapiens) (P34981 whole entry, looked up): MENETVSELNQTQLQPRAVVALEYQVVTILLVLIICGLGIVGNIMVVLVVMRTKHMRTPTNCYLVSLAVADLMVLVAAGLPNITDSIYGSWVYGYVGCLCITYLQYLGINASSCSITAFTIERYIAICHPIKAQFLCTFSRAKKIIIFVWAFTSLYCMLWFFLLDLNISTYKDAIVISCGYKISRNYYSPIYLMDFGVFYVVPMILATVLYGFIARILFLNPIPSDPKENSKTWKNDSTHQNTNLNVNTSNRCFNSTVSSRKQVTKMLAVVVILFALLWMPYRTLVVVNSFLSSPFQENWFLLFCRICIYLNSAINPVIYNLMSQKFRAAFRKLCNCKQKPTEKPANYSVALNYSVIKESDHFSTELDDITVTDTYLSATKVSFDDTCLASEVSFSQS

The target in this experiment is Thyrotropin-releasing hormone receptor (Homo sapiens) (UniProt P34981). The experiment is described as follows: qHTS assay to identify small molecule antagonists of the thyrotropin-releasing hormone receptor (TRHR) signaling pathway (AID 1346877). The note with it: TRHR-HEK293, TRH-induced calcium fluorescence, antagonist mode; series mostly up to 51.3 µM. The text has this:
National Center for Advancing Translational Sciences [NCATS]
NIH Chemical Genomics Center [NCGC]
U.S. Environmental Protection Agency [EPA]
National Institutes of Environmental Health Sciences [NIEHS]
National Toxicology Program [NTP]
U.S. Food and Drug Administration [FDA]
Thyrotropin-releasing hormone (TRH) receptor (TRHR) is a G-protein-coupled receptor which binds the tripeptide thyrotropin releasing hormone. TRHR is found in the brain and, when bound by TRH, acts (through phospholipase C) to increase intracellular inositol trisphosphate. It plays a crucial role in the anterior pituitary where it controls the synthesis and secretion of thyroid stimulating hormone and prolactin. The TRHR-Hek293 assay is a cell-based assay, and it has the potential to screen G protein-coupled receptors. A compound/drug can either activate (agonist) or suppress (antagonist) GPCRs that can be monitored by levels of intracellular calcium. In this assay, the Tox21 10K compound library was screened to identify potential TRHR antagonists.
Tox21 Assay Protocol Summary:
The TRHR-Hek293 cells were dispensed at 1500cells/4uL/well in 1536-well black-clear bottom plates using a Multidrop dispenser. After the assay plates were incubated at a 37 C/5% CO2 incubator for 18 hours, 4 uL of Dye-Loading Solution was added to each well. The plates were incubated at 37 C for 2 hours. For agonist mode, 23 nL of compounds dissolved in DMSO, positive controls or DMSO only was transferred to the assay plate by a pin tool. The fluorescence intensity in the plates was measured using FDSS 7000EX kinetic plate reader for 3 min at 1 sec intervals. For antagonist mode, 23 nL of compounds dissolved in DMSO, positive controls or DMSO only was transferred to the assay plate by a pin tool. After 5 min incubation at room temperature, 1 uL of TRH was added on the top of the cell/compound mixtures to achieve a final agonist concentration of 1 nM. The fluorescence intensity in the plates was measured using FDSS 7000EX kinetic plate reader for 3 min at 1 sec intervals. Each test compound was measured at 15 concentrations and in triplicates.
In general terms: In qHTS, concentration-response curves come from the screen itself.
As to `N[C@H](Cc1c[nH]c2ccccc12)C(=O)O`, the outcome was inactive.

With `C[C@]12CCC(=O)C=C1CC[C@@H]1[C@@H]2[C@@H](O)C[C@@]2(C)[C@H]1CC[C@]2(O)C(=O)CO`, the result was inactive.

As for `CC(O)CC(C)(C)O` (stereo not given), the result was inactive.

In the case of `Nc1nc(N)nc(-c2ccccc2)n1`, the outcome was inactive.

For the compound `C[Si]1(C)O[Si](C)(C)O[Si](C)(C)O[Si](C)(C)O1`, the outcome was inactive.

`OC1C(O)C(O)C(O)C(O)C1O` (stereo not given): the outcome was inactive.

For the compound `Cc1ccc(C(C)C)c(O)c1`, the outcome was inactive.

As for `CC1(C)NC(=O)NC1=O`, the outcome was inactive.

With `NC(=S)NNC(N)=S`, the outcome was inactive.

`CCCCCCCCCCCCCCCC(=O)OC(C)C`: the outcome was inactive.

Regarding `CC(CCO)CC(C)(C)C` (stereo not given), the outcome was inactive.

Turning to `CCCCC(C=O)CC` (stereo not given), the outcome was inactive.

As to `CCc1ccccc1CC`, the outcome was inactive.

For the compound `O=C(O)c1ccc(C(=O)O)c(C(=O)O)c1`, the result was inactive.

As to `NCCCCCCN`, the result was inactive.

In the case of `CC(C)CC(=O)CC(C)CC(C)C` (stereo not given), the result was inactive.

As to `COc1ccc(C)cc1N`, the result was inactive.

Turning to `Cc1ccc2ncccc2c1`, the result was inactive.

For the compound `C=CC(=O)OCCC(=O)O`, the result was inactive.

As to `CC(=O)c1ccc(O)cc1`, the outcome was inactive.

`CSc1ccc(Cl)cc1`: the result was inactive.

For `CC(C)(C)c1cc(Cc2cc(C(C)(C)C)c(O)c(C(C)(C)C)c2)cc(C(C)(C)C)c1O`, the result was inactive.

Take `CN(C)c1ccc(O)c2c1C[C@H]1C[C@H]3[C@H](N(C)C)C(=O)C(C(N)=O)=C(O)[C@@]3(O)C(=O)C1=C2O`: the result was inactive.

As to `C=C(C)C(=O)OCC(C)C`, the result was inactive.

On to `CCOC(=O)c1ccc(N)cc1`, for which the result was inactive.

For `COc1cc(OC)c(C(=O)CCCN2CCCC2)c(OC)c1`, the result was inactive.

With `CCCCCCCCCCN`, the result was inactive.

With `Clc1ccccn1`, the outcome was inactive.

For `CC(C)OP(=O)(CP(=O)(OC(C)C)OC(C)C)OC(C)C`, the outcome was inactive.

Regarding `CN(C)CCOC(=O)COc1ccc(Cl)cc1`, the outcome was inactive.

For `CCCCCCO`, the outcome was inactive.

For `CC(=O)CC(C)(C)O`, the outcome was inactive.

For the compound `CCO[Si](CCC#N)(OCC)OCC`, the outcome was inactive.

For `C=CC[N+](C)(C)CC=C`, the outcome was inactive.

With `Cc1ccc(S(=O)(=O)N=C=O)cc1`, the outcome was inactive.

With `CC1(C)OC[C@@H]2O[C@@]3(C(=O)O)OC(C)(C)O[C@H]3[C@@H]2O1`, the outcome was inactive.

Take `O=C1c2ccccc2CCc2ccccc21`: the result was inactive.

Take `O=C1CCCC1`: the result was inactive.

Regarding `CC(CCl)OP(=O)(OC(C)CCl)OC(C)CCl` (stereo not given), the outcome was inactive.

For `COC(=O)CCCC(=O)OC`, the result was inactive.
